TRHR enhancer – TRH receptor (human) allosteric enhancement; P34981; TRHR cells, fluo-8 calcium fluorescence, EC20 TRH enhancement; enhancement, % at 2 µM; 360,000 tested, 0.66% active; in the data active = enhancement above about 30%
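Enhancer read-out: after compound pinning and an initial kinetic agonist-mode read, an EC20 of TRH (10 nM final) was injected and fluo-8 calcium signal (Ex 480/Em 530) followed at 1 s/cycle for 100 cycles in TRHR-expressing cells.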
D1 ag – activates the human D1 dopamine receptor; HEK293 T-REx D1 cells, calcium flux, agonist mode; activation, % at 2 µM; 360,000 tested, 1% active; AID 504660
Target sequence (P21728 whole entry, looked up): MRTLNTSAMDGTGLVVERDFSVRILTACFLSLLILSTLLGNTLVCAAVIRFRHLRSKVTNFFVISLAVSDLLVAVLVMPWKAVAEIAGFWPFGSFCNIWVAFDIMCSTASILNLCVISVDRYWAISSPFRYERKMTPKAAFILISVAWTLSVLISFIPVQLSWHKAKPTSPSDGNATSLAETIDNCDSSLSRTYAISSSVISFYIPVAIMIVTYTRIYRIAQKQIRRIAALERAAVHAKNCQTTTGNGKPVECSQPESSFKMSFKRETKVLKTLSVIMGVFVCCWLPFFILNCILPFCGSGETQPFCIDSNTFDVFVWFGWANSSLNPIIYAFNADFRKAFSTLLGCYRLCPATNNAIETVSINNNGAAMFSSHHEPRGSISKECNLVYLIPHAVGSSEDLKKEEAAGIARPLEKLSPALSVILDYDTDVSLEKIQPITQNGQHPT
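Inducible HEK293 T-REx D1 cells, force-coupled to calcium signalling, were plated at 4000 cells/well with tetracycline and held overnight at 30 C. After no-wash calcium dye loading, compound-evoked calcium rise over 180 s flagged agonists.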
D1 potentiator – potentiators of human D1 dopamine receptor; 360,000 tested, 0.036% active; HEK293 TREx D1 cells, calcium flux, dopamine EC20 potentiation; potentiation, % at 10 µM; in the data active = potentiation above about 30%
D1 antagonist – human D1 dopamine receptor antagonism | 360,000 tested, 3.2% active | activity change, negative = inhibition, % at 10 µM | HEK293 TREx D1 cells, calcium flux, dopamine EC80; hits give low values | P21728; in the data active = activity change below about -30%
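Tetracycline-induced HEK293 T-REx cells with force-coupled D1 receptor were loaded with a no-wash calcium dye. Compound was added after a 10 s baseline and read kinetically for 180 s; EC80 dopamine was then added and calcium flux followed another 180 s.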
Epigenetic reg – regulators of epigenetic silencing causing reporter derepression in mouse cells; Potency, µM (doses to about 53.9 µM), usual class: activators; 280,000 tested, 0.2% active; murine LDR cells, GFP reporter derepression, 30 h; active = well fitted activation curve with a large enough effect; also: nearly all actives have a fitted effect of over 60% in size
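Murine LDR cells carrying a silenced, genomically integrated CMV-driven GFP reporter were exposed to compound for 30 hours at 37 C. After PBS washes, GFP-positive cells (20–120 um objects) were counted by laser-scanning microplate cytometry.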
TRHR ag – activates the human TRH receptor. TRHR cells, calcium flux fluo-8, FDSS agonist mode. 360,000 tested, 0.18% active. activation, % at 2 µM. P34981. AID 493084
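Agonist-mode FDSS calcium read (Ex 480/Em 530, 1 s cycles) in 1536-well TRHR cells with fluo-8 dye, after 10-cycle baseline and 23 nL compound addition; TRH at EC20 (10 nM final) added afterwards for the enhancer phase.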
Hits are given with their value; – = inactive; ? = inconclusive; · = not tested or not shown; ! = repeats disagree; [ ] = remark or other dose. Most compounds without a hit are left out; they make up all but 4.6% or so of the library. Rule as the data show it, unless noted: active = activation above about 30%; inactive = the rest.

SMILES | TRHR enhancer | D1 ag | D1 potentiator | D1 antagonist | Epigenetic reg | TRHR ag
O=C(NCc1ccc(F)cc1)c1ccc(NC(=O)N2CC3CCCN3c3ccccc32)cc1 (centres undefined) | – | – | – | – | – | –
O=C1CCCC2=C1C(c1ccc(O)c(O)c1)c1c(ccc3ncccc13)N2 (centres undefined) | – | – | – | – | – | –
CCN(CC)CCNCC(O)(c1ccc(Cl)cc1)c1ccc(Cl)cc1 | – | 32 | – | – | – | –
COc1ccccc1N(CC(=O)NCCSc1ccccc1)S(=O)(=O)c1ccc(C)cc1 | – | 30.7 | – | – | – | –
CN(C)c1ccc(CNC(=O)Cc2ccc(NC(=O)N3CCCCc4ccccc43)cc2)cc1 | – | – | – | – | – | –
CCn1cc(/C=C/C(=O)Nc2c(C)nn(Cc3ccccc3)c2C)cn1 | 35 | – | – | – | – | –
Cc1cc2nc3c(=O)[nH]c(=O)nc-3n(CC(O)C(O)C(O)CO)c2cc1C (centres undefined) | · | · | · | · | – | ·
Cc1ccc(-c2nc3sc(CCNC(=O)c4ccc(F)c(F)c4)c(C)n3n2)cc1 | – | – | – | · | – | –
Cc1cc(C)n2nc(SCN3C(=O)c4ccccc4C3=O)nc2n1 | – | – | – | -33 | – | –
Cc1cc(=O)n(Cc2ccccc2)c2c1c(C)nn2C | – | – | – | – | – | –
COCC#Cc1ccc(C2NC(C(=O)O)CCC2C)cc1 (centres undefined) | · | · | · | · | –[10.1 µM] | ·
Cc1ccc(CNC(=O)C2CCCN(c3nc4ccccc4n4cccc34)C2)cc1 (centres undefined) | – | – | – | – | – | –
Cc1nn(C)c2c1c(-c1ccccc1)cc(=O)n2Cc1ccc(Cl)cc1 | 39 | – | – | – | – | –
CC(Oc1ccccc1)C(=O)Nc1nc(-c2ccccn2)cs1 (centres undefined) | – | – | – | – | · | –
O=C(CCc1nc2ccccc2c(=O)[nH]1)NCc1ccccn1 | – | – | – | -30 | – | –
CCOC(=O)N1CCN(C(=O)c2cnn(-c3cccc(F)c3)c2-n2cccc2)CC1 | – | – | – | – | – | –
O=C(CCC(=O)N1CCOc2ccc(Cl)cc21)NCCCN1CCC(Cc2ccccc2)CC1 | – | – | – | -41.1 | · | –
COCCNC(=O)c1c(N)n(CCCn2ccnc2)c2nc3ccccc3nc12 | – | – | – | -47 | – | –
Cc1cc(NC(=O)CSc2nc3ccccc3c(=O)n2CCCC(=O)NCc2ccccc2)n[nH]1 | – | – | – | -34.7 | – | –
CCOC(=O)c1c(C)oc2nc(C)nc(NCc3ccc(OC)cc3OC)c12 | – | – | – | – | – | –
CCOC(=O)C1=C(C)N=c2s/c(=C\c3ccc(OCC(=O)O)cc3)c(=O)n2C1c1ccc(Cl)cc1 (centres undefined) | – | 38.5 | – | – | · | –
CN(C)/C=C(/C(=O)c1ccc(Cl)cc1)n1cncn1 | – | – | – | -33 | – | –
S=C(NCCc1ccccc1)NC1CC2CCC(C1)N2Cc1ccccc1 (centres undefined) | – | 39.2 | – | -66.2 | – | –
Cc1ccc(-n2nc3c(N4CCC(C(=O)N5CCCCC5)CC4)nnc(C)c3c2C)cc1 | – | – | – | – | – | –
COc1cccc(CNC(=O)c2c(O)nc3ccccn3c2=O)c1 | – | – | – | – | – | –
SMILES | TRHR enhancer | D1 ag | D1 potentiator | D1 antagonist | Epigenetic reg | TRHR ag
COc1cc(OC)cc(C(=O)OCC(=O)N2CCCC2)c1 | – | – | – | – | · | –
O=C1CCCC2=C1C(c1ccc(O)cc1)c1c(ccc3ccccc13)N2 (centres undefined) | – | – | – | -53 | – | –
CCOC(=O)/C(C#N)=C/c1cc(C)n(-c2ccc(C)cc2)c1C | – | – | – | -75 | – | –
CCc1c(C)sc(NC(=O)CN2CCN(C(=O)c3ccco3)CC2)c1C(=O)OC | – | 59 | – | – | · | –
CCC1CCCCN1C(=O)CCn1ccnc1 (centres undefined) | 32.5 | – | – | – | – | –
CCNC(=S)Nc1ccc(Cl)c(C(F)(F)F)c1 | – | – | – | -32.4 | – | –
CC1(C)O[C@H]2[C@@H](O1)[C@@H](C(=O)Nc1ccccc1C(F)(F)F)O[C@@H]1OC(C)(C)O[C@@H]12 | – | – | – | – | – | –
COc1ccc(C(=O)NC(=S)Nc2ccccc2N2CCOCC2)cc1[N+](=O)[O-] | – | – | – | – | – | –
CCN1CCCC1CN=Cc1c(O)n(-c2ccccc2)c(=O)c2ccccc12 (centres undefined) | – | – | – | -78.0 | – | –
CCCOc1ccc(-c2nonc2NC(=O)c2ccco2)cc1OCCC | – | – | – | – | – | –
COc1ccccc1CN1CCCC(C(=O)N2CCCCC2)C1 (centres undefined) | 38.7 | – | – | – | – | –
CCOC(=O)c1cccc(NC(=O)c2cc3ccccc3o2)c1 | – | – | – | -42 | · | –
CCOCCCNC(=S)N(Cc1ccco1)Cc1cc2cc3c(cc2[nH]c1=O)OCCO3 | – | – | – | – | – | –
CC(Oc1cccc(Cl)c1)C(=O)Nc1nc(-c2ccccn2)cs1 (centres undefined) | – | – | – | -35.0 | · | –
Cc1ccc(C(=O)c2cn(CC(=O)NCc3ccccc3Cl)c3nc(C)ccc3c2=O)cc1 | – | – | – | – | – | –
Cc1ccc(CNC(=O)c2ccc(CSCc3ccc(Cl)cc3)o2)cc1 | – | – | – | – | – | –
Cc1ccc(NC(=O)C(OC(=O)c2ccc(F)cc2)c2ccccc2)cc1Cl (centres undefined) | – | – | – | – | – | –
NC1=NC[C@H](Cc2ccccc2)N1CCc1cccc(F)c1 | – | – | – | -37.1 | – | –
O=C(Oc1ccc2c(=O)c(Oc3ccc4ccccc4c3)coc2c1)c1cccnc1 | – | – | – | -37 | – | –
CC(C(=O)NCC1CCCO1)n1cccc1C(=O)c1ccccc1 (centres undefined) | – | – | – | -31 | – | –
COCCCNC1=C(Cl)C(=O)c2ccccc2C1=O | – | – | – | – | – | –
Cc1ccc(OCc2cc(C(=O)N(C)CC3CCOCC3)no2)cc1C | – | 55.6 | – | – | · | –
COc1cc2c(c(OC)c1OC)-c1c(cc3c(c1OC)OCO3)C1OC2[C@@H](C)[C@H]1C (some centres undefined) | – | – | – | -46 | – | –
Oc1ccc(Cl)cc1CNCc1ccc(Cl)nc1 | – | 41.6 | – | · | · | –
Cc1ccc(C)c(Cn2nnc(C(=O)NCc3ccccc3)c2N)c1 | – | 41 | – | – | ? | –

From PubChem BioAssay
